The inhibition is the change of the read-out against control, counted positive when it falls.

Structures are written as SMILES.

In ChEMBL document CHEMBL1961873, “Compounds: GSK PKIS; Assays: Nanosyn kinase panel” (2012) one finds inhibition data, which are given here for 34 compounds.

Chain of Dual specificity protein kinase CLK3 (Homo sapiens) (P49761 whole entry, looked up): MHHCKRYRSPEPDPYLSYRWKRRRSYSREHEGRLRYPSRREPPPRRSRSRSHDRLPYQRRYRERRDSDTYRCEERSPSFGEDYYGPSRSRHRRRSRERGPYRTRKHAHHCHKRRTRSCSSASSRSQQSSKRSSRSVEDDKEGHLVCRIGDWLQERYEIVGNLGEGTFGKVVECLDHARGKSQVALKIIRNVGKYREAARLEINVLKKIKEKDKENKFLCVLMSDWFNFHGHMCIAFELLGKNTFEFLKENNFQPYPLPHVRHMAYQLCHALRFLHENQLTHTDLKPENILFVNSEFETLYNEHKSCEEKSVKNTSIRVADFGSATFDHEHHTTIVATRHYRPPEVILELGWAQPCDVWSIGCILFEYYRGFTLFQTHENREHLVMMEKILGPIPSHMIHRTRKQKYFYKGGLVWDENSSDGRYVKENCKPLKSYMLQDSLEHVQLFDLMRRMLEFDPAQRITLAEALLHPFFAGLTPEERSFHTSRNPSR

This test has as its target Dual specificity protein kinase CLK3 (Homo sapiens) (UniProt P49761). Conditions: at 0.1 µM.
On to `CN(c1ccc(NC(=O)Nc2c(Cl)cccc2Cl)cc1)c1ccnc(Nc2cccc(CS(C)(=O)=O)c2)n1`, for which the inhibition was -0.2%.

On to `CCS(=O)(=O)c1ccc(OC)c(Nc2ncc(-c3cccc(-c4ccccc4F)c3)o2)c1`, for which the inhibition is 2.7%.

With `CS(=O)(=O)CCNCc1ccc(-c2ccc3ncnc(Nc4ccc(OCc5ccccc5)c(Br)c4)c3c2)o1`, the inhibition was -3.26%.

`N#Cc1ccc(Oc2nccc(-c3c(-c4ccc(F)cc4)ncn3C3CCNCC3)n2)cc1`: the inhibition was 0.28%.

`Fc1ccc(-c2ncn(C3CCNCC3)c2-c2ccnc(Oc3ccc4c(c3)OCO4)n2)cc1`: the inhibition came to 0.88%.

`COc1cc(N2CCN(C(C)C)CC2)ccc1Nc1nc(Nc2ccc(F)cc2C(=O)NC[C@@H](O)CO)c2cc[nH]c2n1`: the inhibition is -0.73%.

For `O=C1NC(=O)C(c2cccc(Cl)c2)=C1Nc1ccc(Cl)c(C(=O)O)c1`, the inhibition turned out to be 1.12%.

For `NC(=O)c1cc(-c2ccncc2)cc(-c2ccccc2)c1N`, the inhibition amounted to 1.22%.

For the compound `CS(=O)(=O)CCNCc1cc(-c2cc3c(Nc4ccc(OCc5cccc(F)c5)c(Cl)c4)ncnc3s2)cs1`, the inhibition came out at 2.21%.

With `Cc1ccc(C(=O)NC2CCC2)cc1-c1ccc(C(=O)NCC2CC2)cc1`, the inhibition was found to be 1.37%.

On to `NC(=O)c1cc(-c2ccc(F)cc2)cc(-c2ccncc2)c1N`, for which the inhibition was 1.01%.

Turning to `O=C(Nc1n[nH]c2cc(-c3ccccc3)ccc12)C1CC1`, the inhibition was found to be 0.78%.

On to `O=C(Nc1n[nH]c2nc(-c3ccc(O)cc3)c(Br)cc12)C1CC1`, for which the inhibition turned out to be 2.91%.

In the case of `C/C(Nc1ccc(S(N)(=O)=O)cc1)=C1/C(=O)Nc2ccccc21`, the inhibition was -0.03%.

As to `O=C1Nc2ccccc2/C1=C/Nc1ccc(-n2cncn2)cc1`, the inhibition was 0.91%.

With `CCc1nccc2c1nc(-c1nonc1N)n2CC`, the inhibition is -0.31%.

For the compound `CCN(CC)Cc1ccc(Nc2nccc(-c3cnn4ncccc34)n2)cc1`, the inhibition is -2.57%.

For `Fc1ccc(-c2ncn(C3CCNCC3)c2-c2ccnc(Oc3ccc(F)c(F)c3)n2)cc1`, the inhibition was -3.62%.

For `C[C@@H](Oc1cc(-n2cnc3ccc(OCC4CCN(C)CC4)cc32)sc1C(N)=O)c1ccccc1Cl`, the inhibition stood at 1.64%.

For `COc1ccc2cc(-c3c(-c4ccncc4)nc(-c4ccc([S+](C)[O-])cc4C)n3C)ccc2c1` (centres undefined), the inhibition turned out to be 0.64%.

Regarding `CN1CCN(CCCNc2nc3ccc(Oc4ccc(NC(=O)Nc5cc(C(F)(F)F)ccc5F)cc4)cc3[nH]2)CC1`, the inhibition is -3.87%.

As for `Nc1nccc(-c2c(-c3ccc(F)cc3)ncn2C2CCC(O)CC2)n1` (centres undefined), the inhibition came to 1.02%.

For `c1ccc(Oc2ccc(Nc3ncc(-c4ccccc4)o3)cc2)cc1`, the inhibition came out at 0.6%.

In the case of `COc1ccc(-c2ccc3c(NC(=O)C4CC4)n[nH]c3n2)cc1`, the inhibition worked out at 0.83%.

Take `O=C(Nc1n[nH]c2nc(-c3ccco3)ccc12)C1CC1`: the inhibition turned out to be 0.26%.

`CCS(=O)(=O)c1ccc(OC)c(Nc2ncc(-c3ccccc3Cl)o2)c1`: the inhibition was 0.66%.

On to `CN(C)c1ccc2c(c1)/C(=C/Nc1ccc(S(N)(=O)=O)cc1)C(=O)N2`, for which the inhibition is 0.66%.

As for `CN(C)CCCNc1nccc(-c2c(-c3ccc(F)cc3)nn3cc(C(F)(F)F)ccc23)n1`, the inhibition was -2.82%.

As for `CCC(=O)Nc1ccc(C)c(-c2ccc(C(=O)NCC3CC3)cc2)c1`, the inhibition came to 0.16%.

For `NS(=O)(=O)c1ccc(Nc2cc(-c3ccc(O)c(F)c3)n[nH]2)cc1`, the inhibition is -0.37%.

Regarding `COc1cc2ncn(-c3cc(OCCc4ccccc4)c(C(N)=O)s3)c2cc1OC`, the inhibition stood at 0.57%.

For `Cc1ccc(C(=O)NC(C)C)cc1-c1ccc(C(=O)NCC2CC2)cc1`, the inhibition is -0.64%.

Regarding `NCc1ccc(-n2c(-c3nonc3N)nc3cnccc32)cc1`, the inhibition stood at 2.13%.

`COc1cc(Nc2ncc3c(C)nc(-c4cccc(C(F)(F)F)c4)n3n2)cc(OC)c1OC`: the inhibition worked out at 1.23%.
